Where a name gives a salt, the structure may show the parent alone.

This assay deals with K562. The assay can be described thus: cell viability relative to vehicle control; higher = less cytotoxic. As to conditions: 10 µM; SRSF2 genotype: SRSF2 wt/wt. The method, boiled down:
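Each screen used CRISPR-edited mutant and wild-type clones from four leukaemia lines. Compounds were acoustically dispensed at a single 10 µM dose, and CellTiter-Glo luminescence was read after 48 h with the supernatant first removed. Viability was analysed in Genedata Screener and given as percent of the on-plate vehicle control.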
`COC(=O)c1ccc(O)c(C(=O)OC)c1` [Dimetghyl 4-Hydroxyisophthalate]: the cell viability worked out at 99.4%.

In the case of `CN1CCN(c2cccc(Nc3nc4c(-c5ccc(S(C)(=O)=O)cc5)cccn4n3)c2)CC1`, the cell viability worked out at 70.5%.

As for `NS(=O)(=O)c1cc2c(cc1Cl)NC(C(Cl)Cl)NS2(=O)=O` (stereo not given) [Trichlormethiazide (Achletin)], the cell viability was found to be 102%.

`Nc1[nH]cnc2ncnc1-2` [Adenine hydrochloride]: the cell viability was determined as 105%.

For the molecule `Nc1ccc(C(=O)O)c(O)c1` [Sodium 4-Aminosalicylate], the cell viability amounted to 81.3%.

On to `O=c1c(-c2ccc(O)cc2)coc2cc(O[C@@H]3O[C@H](CO)[C@@H](O)[C@H](O)[C@H]3O)cc(O)c12` [Genistin (Genistoside)], for which the cell viability amounted to 94.7%.

Regarding `CC(C)=CCC[C@](C)(O[C@@H]1O[C@H](CO[C@@H]2OC[C@H](O)[C@H](O)[C@H]2O)[C@@H](O)[C@H](O)[C@H]1O)[C@H]1CC[C@]2(C)[C@@H]1[C@H](O)C[C@@H]1[C@@]3(C)CC[C@H](O[C@@H]4O[C@H](CO)[C@@H](O)[C@H](O)[C@H]4O[C@@H]4O[C@H](CO)[C@@H](O)[C@H](O)[C@H]4O)C(C)(C)[C@@H]3CC[C@]12C` [Ginsenoside Rb2], the cell viability worked out at 84%.

For the molecule `COc1ccc(COc2ccc(Cc3cnc(N)nc3N)cc2OC)cc1`, the cell viability is 80%.

`CCN(CC)CCCC(C)Nc1c2ccc(Cl)cc2nc2ccc(OC)cc12` (stereo not given) [Quinacrine Dihydrochloride Dihydrate]: the cell viability amounted to 2.17%.

With `Cc1c(-c2ccnn2C)cc(C(=O)NCc2ccc(S(C)(=O)=O)cn2)c(=O)n1-c1cccc(C(F)(F)F)c1`, the cell viability amounted to 100%.

In the case of `O=C(O)Cc1ccc2c(c1)C(=O)c1ccccc1CO2` [Isoxepac], the cell viability is 105%.

As to `CC1(C)S[C@@H]2[C@H](NC(=O)Cc3ccccc3)C(=O)N2[C@H]1C(=O)O` [Penicillin G Sodium], the cell viability is 99.5%.

`O=[N+]([O-])c1ccc(Sc2cccc[n+]2[O-])c2nonc12`: the cell viability turned out to be 0.23%.

With `COC(=O)c1cc(OC)c2c(c1-c1c(C(=O)OC)cc(OC)c3c1OCO3)OCO2` [Bifendate], the cell viability stood at 98.7%.

For `N#Cc1ccc(-c2c(-c3ncn[nH]3)sc(N3CCOCC3)c2C#N)c(F)c1`, the cell viability was determined as 68.2%.

Regarding `Cc1ncc(CCCN(C)C)cc1Nc1ncc2c(n1)-c1ccc(C(F)(F)F)cc1NC(=S)C2`, the cell viability is 54.3%.

Regarding `Nc1ccccc1NC(=O)c1cnccn1`, the cell viability came out at 82.8%.

On to `N[C@@H]1CCCN(c2c(/C=C3\SC(=O)NC3=O)cccc2-c2ccccc2)C1`, for which the cell viability turned out to be 81.1%.

With `O=C(O)CCCC[C@@H]1CCSS1` (racemic) [Thioctic acid], the cell viability was found to be 88.3%.

As to `COc1cn(-c2ccc(-n3cccn3)cc2F)nc(-c2ccnn2-c2ccccc2)c1=O`, the cell viability is 99.9%.

As for `COc1ccc(S(=O)(=O)N(CCO)c2ccccc2CN(C)C/C=C/c2ccc(Cl)cc2)cc1` [KN-93 Phosphate], the cell viability came to 51.6%.

As to `CC(C)OC(=O)C(C)(C)Oc1ccc(C(=O)c2ccc(Cl)cc2)cc1` [Fenofibrate (Tricor, Trilipix)], the cell viability came out at 85.1%.

For `Cc1cc2c3c([n+](C)c4ccc(F)cc4c3c1)-c1cc(F)ccc1N2C` [RHPS 4 methosulfate], the cell viability amounted to 61.4%.

Take `COc1cc(Nc2ncc(F)c(Nc3ccc4c(n3)NC(=O)C(C)(C)O4)n2)cc(OC)c1OC`: the cell viability was found to be 104%.

In the case of `COc1cc2ncnc(Nc3ccc(Oc4ccccc4)cc3C)c2cc1OC`, the cell viability is 79.3%.

In the case of `Cn1cc(-c2ccc(S(=O)(=O)n3ccc(/C=C/C(=O)Nc4ccccc4N)c3)cc2)cn1`, the cell viability is 32%.

In the case of `Cn1cc(CNCC2CCN(c3ncc(C(=O)NO)cn3)CC2)c2ccccc21`, the cell viability amounted to 3%.

In the case of `N[C@@H]1CN(c2c(F)cc3c(=O)c(C(=O)O)cn([C@@H]4C[C@@H]4F)c3c2Cl)CC12CC2` [Sitafloxacin hydrate], the cell viability stood at 91.9%.

With `COC(=O)C1=C(C)NC(C)=C(C(=O)OC(C)C)C1c1cccc2nonc12` (stereo not given) [Isradipine (Dynacirc)], the cell viability amounted to 97.3%.

Take `O=C(Nc1nccs1)C(c1cc(F)ccc1O)N1Cc2ccccc2C1=O` (stereo not given): the cell viability turned out to be 96.6%.

Take `Nc1cc(F)ccc1NC(=O)/C=C/c1cnn(C/C=C/c2ccccc2)c1`: the cell viability came to 83.6%.

Regarding `C=C1[C@H](O)C[C@H]2[C@@H](/C=C(\C)C(=O)[C@@]3(O)C[C@H](C)[C@H](O)[C@@H]3[C@H]1O)C2(C)C`, the cell viability turned out to be 99%.

Turning to `O=C(Nc1cccc(C(F)(F)F)c1)Nc1cc(S(=O)(=O)NC2CC2)ccc1-c1ccsc1`, the cell viability stood at 80.2%.

Turning to `CC(C)(NS(=O)(=O)c1ccc2c(Cl)cnc(N=C(N)N)c2c1)C(=O)O`, the cell viability came out at 104%.

Regarding `C[C@]12CCC3=C4CCC(=O)C=C4CC[C@H]3[C@@H]1CC[C@@]2(O)CC#N` [Dienogest], the cell viability came to 102%.

Take `Cc1ccc(NS(=O)(=O)c2ccc3c(c2)C2C=CCC2C(c2ccc(C(=O)O)cc2)N3)cc1C` (stereo not given): the cell viability came to 110%.

As to `CC(=O)O[C@]1(C(C)=O)CC[C@H]2[C@@H]3C[C@H](C)C4=CC(=O)C=C[C@]4(C)[C@@]3(F)[C@@H](O)C[C@@]21C` [Fluorometholone Acetate], the cell viability was 85.4%.

Regarding `Cc1cccc(-c2[nH]c(C(C)(C)C)nc2-c2ccc3nccnc3c2)n1`, the cell viability was found to be 99.7%.

Consider `COc1ccc(Cn2ccc3ccc(C(=O)NO)cc32)cc1`, for which the cell viability is 84.4%.

Regarding `COc1cc(C(=O)O)ccc1NC(=O)[C@@H]1N[C@@H](CC(C)(C)C)[C@](C#N)(c2ccc(Cl)cc2F)[C@H]1c1cccc(Cl)c1F` [Idasanutlin (RG-7388)], the cell viability was found to be 86.3%.

These data come from the supplement of paper PMC10981050.
